# Screening results (PubChem)
# IEC-6 tox: IEC-6 cytotoxicity, counter-screen for KLF5 inhibitors; luminescence viability; inhibition, % at 5 µM; 0.78% of 290,000 active; in the data active = inhibition above about 22%;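 also: 0% = plate median of test compound wells and 100% = cytotoxic reference compound wells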
# Ba/F3 V617F tox: reduce viability of Ba/F3 cells dependent on JAK2V617F; Ba/F3 EpoR-JAK2V617F viability, ATP luminescence; inhibition, % at 5.6 µM; 1.1% of 220,000 active; AID 1446;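 active = inhibition above the campaign mean plus 3 SD over all tested compounds, cut at about 24% in these data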;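 also: cytokine-independent growth of Ba/F3 cells driven by EpoR plus mutant JAK2; 0% = DMSO-treated cells and 100% = JAK inhibitor I control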
# aSyn 5UTR inh: MLPCN primary screen, SNCA 5' untranslated region; alpha-synuclein 5'UTR reporter, inhibitor activity; inhibition, % (tested at 7.5 µM); 0.82% of 300,000 active; AID 1813; in the data active = inhibition above about 60%;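 also: H4 neuroglioblastoma cells stably carrying SNCA 5'UTR luciferase fusion; 0% = DMSO wells and 100% = positive control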
# BaF3 tox: parental Ba/F3 viability inhibition as JAK2V617F counter-screen; 1.1% of 220,000 active; CellTiter-Glo ATP luminescence; inhibition, % at 5.6 µM;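 active = inhibition above a per-campaign cutoff, the mean inhibition of all tested compounds plus 3 SD, cut at about 27% in these data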;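 also: 0% = DMSO wells and 100% = JAK Inhibitor I control wells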
# APP transl inh: APP translation inhibition; SH-SY5Y APP 5'UTR-luciferase reporter, luminescence; inhibition, % at 2 µM; 0.82% of 190,000 active; AID 1285;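 active = inhibition above a set limit, derived from the sample mean plus 3 SD, cut at about 45% in these data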
# KLF5 inhibitor: suppresses KLF5 promoter-driven expression. DLD-1 KLF5 promoter-luciferase reporter, luminescence. inhibition, % at 5 µM. 0.23% of 290,000 active;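 active = inhibition above a per-plate limit of that plate's mean compound inhibition plus 3 SD, cut at about 60% in these data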;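 also: 0% = DMSO wells and 100% = LY294002 at 200 µM; higher means less KLF5 promoter-driven luciferase light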
# An asterisk follows results filed as active; . = no result given. Shown are actives, neighbours in structure and some others; about 2.2% of the full set was active somewhere.
SMILES,IEC-6 tox,Ba/F3 V617F tox,aSyn 5UTR inh,BaF3 tox,APP transl inh,KLF5 inhibitor
Cc1cc(/C=C2\Sc3ccccc3N2C)cc(C)[n+]1CC1CCCO1 (centres undefined),11.3,99.9*,.,75.8*,-4.3,-5.2
CCOCCCNC(=O)C1CCN(S(=O)(=O)c2ccc3nc4c(c(C(=O)O)c3c2)CCCCC4)CC1,-1.2,.,-0.1,.,.,-26.2
Cc1c(CC(=O)NCCC(=O)O)c(=O)oc2cc3oc4c(c3cc12)CCCC4,0.5,.,8.4,.,.,-21.1
Cc1ccc(C(=O)N2CCOCC2)c(F)c1F,-0.6,2.5,17.1,90.1*,28.5,-16.4
CCC(CC)C1C(C#N)=C(N)Oc2n[nH]c(-c3ccccc3)c21 (centres undefined),-0.6,-3.4,-2.3,1.2,.,-6.7
CCn1c2ccccc2c2cc(NC(=O)c3cc(OC)cc(OC)c3)ccc21,9.5,1.3,100.7*,6.0,94.9*,-11.9
Nc1c(Cl)cnn(-c2ccccc2)c1=O,.,.,12.9,.,.,.
CCC(=O)Nc1ccc(NC(=O)c2ccco2)cc1,-0.4,-2.4,-136.0,1.4,-39.6,-116.9
CC(=O)N(C1=C(N)C(=O)c2ccccc2C1=O)c1ccccc1,-3.1,.,78.2*,.,.,-33.5
COc1ccc(NC(=O)NCc2ccco2)c(OC)c1,-2.0,-3.1,-22.1,0.0,-6.5,-24.9
COc1cc(CNS(=O)(=O)c2ccc3c(c2)CC(C)N3C(C)=O)cc(OC)c1OC (centres undefined),4.1,.,-6.5,.,.,-0.4
O=C(N/N=C/c1c(O)ccc2ccccc12)c1[nH]ncc1Br,10.2,30.9*,106.0*,35.5*,71.9*,23.0
O=C(N(c1ccccc1)c1ccccc1)N(c1ccccc1)c1ccccc1,-2.4,-1.1,6.6,0.6,.,-13.5
Cc1c(O)c(=O)ccn1Cc1ccccc1,-4.9,-2.2,68.1*,1.4,26.1,-9.5
CCOC(=O)c1c(NC(=O)c2ccc(S(=O)(=O)N3CCOCC3)cc2)sc2c1CC(C)(C)NC2(C)C,-6.2,.,-25.4,.,.,-35.4
CC1CCCN(C(=O)c2cn(-c3ccccc3)nc2-c2cccnc2)C1 (centres undefined),.,.,-1.1,.,.,.
CC(=O)O[C@H]1C(=O)[C@@]2(C)[C@H]([C@H](OC(=O)c3ccccc3)[C@]3(O)C[C@H](OC(=O)[C@H](O)C(NC(=O)c4ccccc4)c4ccccc4)C(C)=C1C3(C)C)[C@]1(OC(C)=O)CO[C@@H]1C[C@@H]2O (some centres undefined),.,.,72.3*,.,.,.
O=C(COc1ccc([N+](=O)[O-])cc1)N(C1CCCCC1)C1CCS(=O)(=O)C1 (centres undefined),.,.,5.0,.,.,.
CCOc1ccc(OCC(=O)Nc2nccs2)cc1,2.1,-0.5,69.2*,11.5,-156.6,23.4
COc1ccc(C)cc1S(=O)(=O)N(C)CC(=O)NCc1ccncc1,-0.1,.,9.0,.,.,-8.2
Cc1ccc(-n2c(N)c(C(=O)Nc3c(C)n(C)n(-c4ccccc4)c3=O)c3nc4ccccc4nc32)cc1C,9.6,-1.8,74.0*,1.6,-6.7,-7.9
Cc1onc(-c2ccccc2Cl)c1C(=O)N(C)CC(=O)Nc1ccc(F)c(F)c1F,.,.,22.6,.,.,.
C=CCNC(=O)/C(=C\c1ccco1)NC(=O)c1ccco1,-0.5,.,3.9,.,.,-2.9
COC(=O)c1nn(-c2ccc(OC)cc2)c(=O)cc1O,-0.1,0.4,20.7,7.0,4.0,9.4
O=C(c1ccc(Cl)cc1)c1cc([N+](=O)[O-])ccc1N1CCOCC1,3.5,72.5*,117.6*,74.2*,92.9*,-20.2
SMILES,IEC-6 tox,Ba/F3 V617F tox,aSyn 5UTR inh,BaF3 tox,APP transl inh,KLF5 inhibitor
O=C(NCc1nc2ccccc2[nH]1)C1=C[C@H](C2CC2)C[C@H](OCc2ccc(CO)cc2)O1,.,.,14.4,.,.,.
COc1cc(NC(=O)CSc2nnc(-c3cc(C)on3)o2)cc(OC)c1,-12.4,.,-14.3,.,.,-2.1
O=C(CSc1cccc[n+]1[O-])N1CCCCCC1,-0.9,0.0,20.4,6.2,0.7,-31.3
COc1ccc(NC(=O)c2cc([N+](=O)[O-])ccc2O)cc1,11.2,14.7,85.1*,18.1,12.4,84.4*
CCc1ccccc1OCC(=O)Nc1nc(-c2cccnc2)cs1,6.1,0.3,70.2*,8.9,5.8,13.3
O=C(Nc1ccnn1C1CCN(Cc2ccccc2F)CC1)C1CCCC1,-12.2,.,-4.0,.,.,-18.9
Cc1ccc(-n2c(C)cc(C(=O)NS(=O)(=O)c3ccc(C)cc3)c2C)cc1,3.8,-1.1,-22.5,3.8,-21.9,-27.9
CCOc1ccc(/C=N/NC(=O)c2[nH]ncc2Br)c(O)c1,28.8*,20.8,18.7,6.9,-24.0,-16.1
CCCCNc1oc(-c2ccc(OC)cc2)nc1S(=O)(=O)c1ccccc1,3.8,2.0,7.8,3.0,-6.1,-36.8
CCN(Cc1nc(-c2ccc(OC)c(OC)c2)no1)C(=O)c1ccoc1C,0.8,.,-1.2,.,.,-12.6
Cc1ccc(Nc2nc(-c3cccnc3)nc3ccccc23)cc1,19.0,49.2*,-94.7,29.8*,.,-0.2
CCNC(=O)Nc1ccc(OC)cc1OC,-2.4,-0.4,15.6,0.6,49.8*,-21.3
O=C(CN1C(=O)S/C(=C\c2ccccc2F)C1=O)NC1C=CS(=O)(=O)C1 (centres undefined),4.3,.,-52.6,.,.,-25.7
O=C1CC(c2ccccc2F)c2cc3c(cc2N1)CCC3 (centres undefined),15.8,62.9*,64.6*,77.0*,63.5*,-8.1
O=C(COc1coc(CN2CCc3ccccc32)cc1=O)Nc1ccccc1,.,.,-1.1,.,.,.
CCCCNC(C(=O)Nc1cccc(S(=O)(=O)N2CCOCC2)c1)c1ccccc1 (centres undefined),-6.5,-0.1,2.8,35.9*,-3.7,15.1
Cc1cc(C(=O)NNC(=O)c2ccc(C)s2)c(C)o1,.,.,9.4,.,.,.
Cc1cccc(Nc2nc(N)nc(CCl)n2)c1,14.0,14.0,-53.4,-2.7,.,20.2
Cc1ccc2nc(/C(C#N)=C\c3ccc(N4CCOCC4)o3)[nH]c2c1,0.5,-3.0,-231.3,40.6*,-120.9,7.4
Cc1ccc(/C(C#N)=C\c2ccc(N3CCOCC3)o2)cc1,1.5,1.7,-312.5,36.4*,7.8,-40.8
O=C(CSc1ccc(Cl)cc1)Nc1ccccc1N1CCN(C(=O)c2ccccc2)CC1,3.4,2.4,11.9,67.7*,-19.8,-35.8
CCN1C(=O)Nc2cccc3cccc1c23,.,.,2.6,.,.,.
Nc1nc(F)nc2c1ncn2[C@@H]1O[C@H](CO)[C@@H](O)[C@H]1O,.,.,121.7*,.,.,.
NC(=O)c1sc2nc3c(c(-c4cccs4)c2c1N)CCCC3,-10.4,-0.8,44.5,-0.3,46.2*,-2.1
COc1ccc(-c2oc3ncn(CCN4CCOCC4)c(=N)c3c2-c2ccc(OC)cc2)cc1,-6.3,-6.6,74.2*,0.3,10.7,2.8
CCC1CCCCN1CCCNC(=O)Cn1cnc2sc(C)c(S(=O)(=O)N3CC(C)CC(C)C3)c2c1=O (centres undefined),3.9,.,25.8,.,.,-41.1
